In ChEMBL document CHEMBL4513146, “CO-ADD screening of Karazin Kharkiv National University (Ukraine) compounds”:
Entries with a potency or affinity are not part of this list.

The molecules below were run on Staphylococcus aureus. Conditions: Concentration 32 ug.mL-1;; ASSAY_TEST Inhibition of Bacterial Growth; detection method Absorption (OD600); MEDIA CAMHB; plate type 384well; NBS; CORNING #3640; time 18 hr.
For CC(C)(C)OC(=O)N1CCC(NC(=O)CCc2nnc3ccc(-c4ccccc4)nn23)CC1, the Inhibition was 1.31%.
In the case of CCc1ccc(N(Cc2ccc(Cl)cc2)S(=O)(=O)c2cccn3c(C)nnc23)cc1, the Inhibition is reported as 0.63%.
Work on CCOc1ccc(-n2ccn3c(SCC(=O)NCc4ccccc4Cl)nnc3c2=O)cc1 yielded an Inhibition of 3.68%.
In the case of COC(=O)c1ccccc1NC(=O)Cn1nc2c(Oc3ccccc3C)nccn2c1=O, the Inhibition is reported as 4.43%.
CC(C)Cn1c(=O)c2sccc2n2c(=O)n(Cc3ccccc3Cl)nc12 was tested, and the Inhibition was 2.13%.
With COc1cccc(-n2ccn3c(SCc4cccc(C)c4)nnc3c2=O)c1 the Inhibition was 13.81%.
Molecule COc1ccc(CNC(=O)Cn2nc3c(N4CCOCC4)nccn3c2=O)cc1 has an Inhibition of 22.13%.
Cc1ccccc1Oc1nccn2c(=O)n(CC(=O)Nc3cc(Cl)ccc3Cl)nc12 was tested, and the Inhibition was 0.32%.
COc1ccc(N(Cc2ccc(F)cc2)S(=O)(=O)c2ccc3nncn3c2)cc1 was tested, and the Inhibition was -7.56%.
Molecule COc1cc(OC)c(NC(=O)Cn2nc3ccc(SC4CCCCC4)nn3c2=O)cc1Cl has an Inhibition of 7.67%.
With COc1ccc(C(=O)CSc2nnc3c(=O)n(-c4ccc(F)c(F)c4)ccn23)cc1OC the Inhibition was 3.91%.
For Cc1ccc(NC(=O)Cn2nc3ccc(SC(C)(C)C)nn3c2=O)c(C)c1, the Inhibition was 13%.
In the case of CCc1nnc2ccc(S(=O)(=O)N(Cc3ccc(F)cc3)c3ccc(OC)cc3)cn12, the Inhibition is reported as 6.39%.
Molecule Cc1ccc(NC(=O)Cn2nc3ccc(SCc4ccc(Cl)cc4)nn3c2=O)cc1C has an Inhibition of 4.09%.
In the case of CCOC(=O)C1CCCN(C(=O)Cn2nc3n(CC(C)C)c(=O)c4sccc4n3c2=O)C1 (stereo not given), the Inhibition is reported as -2.49%.
CCc1nnc2c(S(=O)(=O)N(Cc3cccc(F)c3)c3ccc(C)c(C)c3)cccn12 was tested, and the Inhibition was 17.57%.
Work on Cc1ccc(-c2cc3c4nnc(SCC(=O)Nc5ccc(C#N)cc5)n4ccn3n2)cc1 yielded an Inhibition of -4.94%.
Cc1ccc(Sc2ccc3nn(CC(=O)Nc4ccc(F)c(Cl)c4)c(=O)n3n2)cc1 was tested, and the Inhibition was 7.06%.
Molecule COc1ccccc1Cn1c(=O)c2sccc2n2c(=O)n(Cc3ccccc3)nc12 has an Inhibition of 4.84%.
In the case of Cc1ccc(NC(=O)Cn2nc3ccc(SCc4ccc(Cl)cc4)nn3c2=O)cc1, the Inhibition is reported as -0.24%.
With COc1ccc(NC(=O)Cn2nc3cc(C)nc(Nc4cc(C)cc(C)c4)n3c2=O)cc1 the Inhibition was 9.51%.
For CCOc1ccccc1NC(=O)Cn1nc2c3c4c(sc3ncn2c1=O)CCCC4, the Inhibition was -4.82%.
CCOC(=O)c1ccccc1NC(=O)Cn1nc2c3sc(N4CCCC4)nc3ncn2c1=O gave an Inhibition of 11.36%.
Work on Cc1ccc(NC(=O)c2ccc3nnc(SCC(=O)Nc4ccc(Br)cc4)n3c2)cc1 yielded an Inhibition of -2.55%.
With Cc1ccc(-c2ccc3nn(CC(=O)NC4CCCCC4)c(=O)n3n2)cc1C the Inhibition was 8.8%.
Work on COc1ccccc1-n1ccn2c(SCc3cc(C)ccc3C)nnc2c1=O yielded an Inhibition of 12.05%.
For COc1ccc(-n2ccn3c(=O)n(Cc4cc(C)ccc4C)nc3c2=O)cc1Cl, the Inhibition was 5.41%.
Molecule COc1ccc(-c2cc3c4nn(CC(=O)NCc5ccc(Cl)cc5)c(=O)n4ccn3n2)cc1 has an Inhibition of 12.72%.
Molecule COc1ccc(CNC(=O)Cn2nc3c4cc(-c5ccc(Cl)cc5)nn4ccn3c2=O)cc1 has an Inhibition of 6.34%.
For O=C(NCc1ccccc1)c1ccc2nn(CC(=O)N3CCN(c4ccccc4)CC3)c(=O)n2c1, the Inhibition was 4.31%.
For COc1ccc(N(Cc2cccc(F)c2)S(=O)(=O)c2ccc3nncn3c2)cc1, the Inhibition was -9.11%.
In the case of Cc1nnc2ccc(S(=O)(=O)N(Cc3cccc(F)c3)c3ccc(F)c(F)c3)cn12, the Inhibition is reported as 0.15%.
Work on O=C(CSc1nnc2c(=O)n(-c3ccc(F)cc3)ccn12)N1CCN(c2ccccc2F)CC1 yielded an Inhibition of 14.78%.
For Cc1ccc(Cn2nc3c(=O)n(-c4ccc(C)c(C)c4)ccn3c2=O)cc1, the Inhibition was 14.06%.
CCC(C)NC(=O)Cn1nc2n(CCC(C)C)c(=O)c3sccc3n2c1=O (stereo not given) gave an Inhibition of -2.65%.
For COc1ccc(NC(=O)CSc2nc3ccccc3n3cnnc23)cc1OC, the Inhibition was 12.3%.
Cc1oc(-c2ccccc2)nc1CSc1nc2ccccc2n2c(C(C)C)nnc12 was tested, and the Inhibition was -2.26%.
Work on Cc1ccc(NC(=O)Cn2nc3ccc(SC(C)(C)C)nn3c2=O)cc1C yielded an Inhibition of -0.92%.
Molecule O=C(Cn1nc2ccc(Sc3cccc(F)c3)nn2c1=O)NCc1ccc(C(F)(F)F)cc1 has an Inhibition of 12.64%.
With Cc1[nH]c2ccccc2c1C(=O)CSc1nnc2c(=O)n(-c3ccc(Br)cc3)ccn12 the Inhibition was -0.76%.

These molecules were tested on Escherichia coli. Conditions: Concentration 32 ug.mL-1;; ASSAY_TEST Inhibition of Bacterial Growth; detection method Absorption (OD600); MEDIA CAMHB; plate type 384well; NBS; CORNING #3640; time 18 hr.
CC(C)(C)OC(=O)N1CCC(NC(=O)CCc2nnc3ccc(-c4ccccc4)nn23)CC1 gave an Inhibition of -5.19%.
With CCc1ccc(N(Cc2ccc(Cl)cc2)S(=O)(=O)c2cccn3c(C)nnc23)cc1 the Inhibition was -8.46%.
CCOc1ccc(-n2ccn3c(SCC(=O)NCc4ccccc4Cl)nnc3c2=O)cc1 gave an Inhibition of -5.16%.
COC(=O)c1ccccc1NC(=O)Cn1nc2c(Oc3ccccc3C)nccn2c1=O gave an Inhibition of -5.27%.
For CC(C)Cn1c(=O)c2sccc2n2c(=O)n(Cc3ccccc3Cl)nc12, the Inhibition was -6.09%.
With COc1cccc(-n2ccn3c(SCc4cccc(C)c4)nnc3c2=O)c1 the Inhibition was -5.33%.
COc1ccc(CNC(=O)Cn2nc3c(N4CCOCC4)nccn3c2=O)cc1 gave an Inhibition of 3.1%.
Molecule Cc1ccccc1Oc1nccn2c(=O)n(CC(=O)Nc3cc(Cl)ccc3Cl)nc12 has an Inhibition of -4.76%.
With COc1ccc(N(Cc2ccc(F)cc2)S(=O)(=O)c2ccc3nncn3c2)cc1 the Inhibition was -2.8%.
COc1cc(OC)c(NC(=O)Cn2nc3ccc(SC4CCCCC4)nn3c2=O)cc1Cl was tested, and the Inhibition was 5.95%.
COc1ccc(C(=O)CSc2nnc3c(=O)n(-c4ccc(F)c(F)c4)ccn23)cc1OC gave an Inhibition of -0.1%.
Cc1ccc(NC(=O)Cn2nc3ccc(SC(C)(C)C)nn3c2=O)c(C)c1 was tested, and the Inhibition was -1.14%.
CCc1nnc2ccc(S(=O)(=O)N(Cc3ccc(F)cc3)c3ccc(OC)cc3)cn12 was tested, and the Inhibition was -3.2%.
Cc1ccc(NC(=O)Cn2nc3ccc(SCc4ccc(Cl)cc4)nn3c2=O)cc1C showed an Inhibition of -6.92%.
Work on CCOC(=O)C1CCCN(C(=O)Cn2nc3n(CC(C)C)c(=O)c4sccc4n3c2=O)C1 (stereo not given) yielded an Inhibition of -6.05%.
CCc1nnc2c(S(=O)(=O)N(Cc3cccc(F)c3)c3ccc(C)c(C)c3)cccn12 gave an Inhibition of 2.28%.
Molecule Cc1ccc(-c2cc3c4nnc(SCC(=O)Nc5ccc(C#N)cc5)n4ccn3n2)cc1 has an Inhibition of -8.26%.
In the case of Cc1ccc(Sc2ccc3nn(CC(=O)Nc4ccc(F)c(Cl)c4)c(=O)n3n2)cc1, the Inhibition is reported as 0.26%.
Molecule COc1ccccc1Cn1c(=O)c2sccc2n2c(=O)n(Cc3ccccc3)nc12 has an Inhibition of -5.32%.
For Cc1ccc(NC(=O)Cn2nc3ccc(SCc4ccc(Cl)cc4)nn3c2=O)cc1, the Inhibition was -6.34%.
In the case of COc1ccc(NC(=O)Cn2nc3cc(C)nc(Nc4cc(C)cc(C)c4)n3c2=O)cc1, the Inhibition is reported as -1.23%.
In the case of CCOc1ccccc1NC(=O)Cn1nc2c3c4c(sc3ncn2c1=O)CCCC4, the Inhibition is reported as -7.86%.
For CCOC(=O)c1ccccc1NC(=O)Cn1nc2c3sc(N4CCCC4)nc3ncn2c1=O, the Inhibition was -3.52%.
Work on Cc1ccc(NC(=O)c2ccc3nnc(SCC(=O)Nc4ccc(Br)cc4)n3c2)cc1 yielded an Inhibition of -1.72%.
In the case of Cc1ccc(-c2ccc3nn(CC(=O)NC4CCCCC4)c(=O)n3n2)cc1C, the Inhibition is reported as 0.07%.
Work on COc1ccccc1-n1ccn2c(SCc3cc(C)ccc3C)nnc2c1=O yielded an Inhibition of -5.03%.
With COc1ccc(-n2ccn3c(=O)n(Cc4cc(C)ccc4C)nc3c2=O)cc1Cl the Inhibition was -0.01%.
In the case of COc1ccc(-c2cc3c4nn(CC(=O)NCc5ccc(Cl)cc5)c(=O)n4ccn3n2)cc1, the Inhibition is reported as 5.93%.
For COc1ccc(CNC(=O)Cn2nc3c4cc(-c5ccc(Cl)cc5)nn4ccn3c2=O)cc1, the Inhibition was 4.2%.
With O=C(NCc1ccccc1)c1ccc2nn(CC(=O)N3CCN(c4ccccc4)CC3)c(=O)n2c1 the Inhibition was -4.36%.
In the case of COc1ccc(N(Cc2cccc(F)c2)S(=O)(=O)c2ccc3nncn3c2)cc1, the Inhibition is reported as 1.35%.
Cc1nnc2ccc(S(=O)(=O)N(Cc3cccc(F)c3)c3ccc(F)c(F)c3)cn12 showed an Inhibition of -12.6%.
In the case of O=C(CSc1nnc2c(=O)n(-c3ccc(F)cc3)ccn12)N1CCN(c2ccccc2F)CC1, the Inhibition is reported as -0.33%.
For Cc1ccc(Cn2nc3c(=O)n(-c4ccc(C)c(C)c4)ccn3c2=O)cc1, the Inhibition was -0.87%.
CCC(C)NC(=O)Cn1nc2n(CCC(C)C)c(=O)c3sccc3n2c1=O (stereo not given) gave an Inhibition of -5.43%.
Work on COc1ccc(NC(=O)CSc2nc3ccccc3n3cnnc23)cc1OC yielded an Inhibition of 2.46%.
Cc1oc(-c2ccccc2)nc1CSc1nc2ccccc2n2c(C(C)C)nnc12 gave an Inhibition of -5.26%.
Cc1ccc(NC(=O)Cn2nc3ccc(SC(C)(C)C)nn3c2=O)cc1C was tested, and the Inhibition was 2.46%.
O=C(Cn1nc2ccc(Sc3cccc(F)c3)nn2c1=O)NCc1ccc(C(F)(F)F)cc1 showed an Inhibition of -0.57%.
For Cc1[nH]c2ccccc2c1C(=O)CSc1nnc2c(=O)n(-c3ccc(Br)cc3)ccn12, the Inhibition was -11.28%.
